The results in this text go back to PubChem BioAssay AID504720 (Sanford-Burnham Center for Chemical Genomics, 2011).

Among all 350,000 compounds or so, about 1,100 (0.31%) were called active. The list comes from a sample in which actives are over-represented; it also holds similar structures and randomly drawn compounds. Unmarked numbers belong to inactive results. Rule as the data show it: active = activation above about 50%; inactive = the rest.

Endoribonuclease toxin MazF (Escherichia coli (strain K12)), sequence (P0AE70 whole entry, looked up): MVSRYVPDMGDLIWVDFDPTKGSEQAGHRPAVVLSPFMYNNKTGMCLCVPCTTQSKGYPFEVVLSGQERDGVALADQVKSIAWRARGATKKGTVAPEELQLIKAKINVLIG

This experiment concerns the target Endoribonuclease toxin MazF (Escherichia coli (strain K12)) (UniProt P0AE70). The experiment is described as follows: activators of E. coli MazEF toxin-antitoxin RNase, primary screen, biochemical, fluorescence, uHTS (AID 504720). The settings on record: FAM/BHQ RNA-DNA oligo cleavage fluorescence, 5 h, at 20 µM, active compounds read high.
`Cc1noc(NS(=O)(=O)c2ccc(N3CC(O)=C(c4ccccc4)C3=N)cc2)c1C`: the activation was -0.03%.

Consider `Cc1nc(Nc2ccc3c(c2)OCCO3)c2nnn(Cc3ccccc3Cl)c2n1`, for which the activation was -3.74%.

As for `CCSc1ccccc1C(=O)NCc1ccc(OC)cc1`, the activation is 2.86%.

`CC(C)N=C1CCCC1C(=S)SSC(=S)C1CCCC1=NC(C)C` (stereo not drawn): the activation is 1.19%.

With `COc1cc(S(=O)(=O)N2CCN(C(=O)C3CC3)CC2)ccc1NC(C)=O`, the activation is 3.42%.

Regarding `CC(C)(C)C1CCC(C(=O)Nc2cccnc2)CC1` (stereo not drawn), the activation is 5.13%.

`CCC(=O)Nc1cccc(NC(=O)c2cccnc2)c1`: the activation is 335% (active).

For the compound `CN(C)c1ccc(/C=C2\NC(=S)N(Cc3ccccc3)C2=O)cc1`, the activation was 56.4% (active).

For `Cc1ccccc1CSc1nnc(-c2cccnc2)n1N`, the activation is -17.4%.

Turning to `CCCCN=C1C([N+](=O)[O-])=CC=C2C1=NC1(CCCCC1)N2O`, the activation was 8.1%.

On to `O=c1o[nH]c(-c2ccccc2)c1N=Nc1c(F)cccc1Cl`, for which the activation was -10.5%.

Regarding `COCCn1c(SCC(=O)Nc2ccc(F)cc2F)nc2c(c1=O)SCC2`, the activation was 7.1%.

Take `O=C(NCCOc1ccccc1)N1[C@H]2CC[C@@H]1C=C(c1ccc(F)cc1OCc1ccccc1)C2`: the activation was -1.59%.

Consider `COCCNc1nc(-c2ccccc2)nc2c1oc1ccccc12`, for which the activation was 10.6%.

For the compound `C=CCn1c(-c2ccc(Cl)cc2)ccc(C#N)c1=O`, the activation was 2.85%.

As for `Cn1nc(C(F)(F)F)cc1C(=O)O`, the activation was 11.7%.

For `CCCCN1C(=O)/C(=C/C=C2/C=Cc3ccccc3N2CC)SC1=S`, the activation is 18.5%.

As for `CC(=O)N1C(=O)/C(=C2\SC(=S)N(NC(=O)c3ccc(O)cc3)C2=O)c2ccccc21`, the activation was 4.76%.

For `Cc1ccc(N=Cc2c(O)n(-c3nccs3)c(=O)c3ccccc23)c(C)c1`, the activation is 1250% (active).

Take `Cc1ccc(S(=O)(=O)N2CCN(C(=O)Cn3c(=O)cnc4ccccc43)CC2)c(C)c1`: the activation is 52.1% (active).

`Cc1nc(NCc2ccccc2)c(C(N)=O)c2c1COC(C)(C)C2`: the activation is -2.87%.

For the compound `CCOC(=O)CSc1nc(C)cc2c1C(=O)OC2`, the activation is 2.74%.

As to `Cc1ccc(C(=O)O)cc1N1C(=O)CCCC1=O`, the activation is 4.24%.

For the compound `Cc1ccc(S(=O)(=O)N2CCN(C(=O)CSc3cc(C)ccc3C)CC2)c(C)c1`, the activation was -11.9%.

Regarding `Cc1ccc(-c2nn(-c3ccccc3)cc2/C=C2\SC(=S)N(CCCCCC(=O)O)C2=O)o1`, the activation was 3200% (active).

On to `CCOc1ccc(N(CC(=O)NCCOc2ccccc2OC)S(=O)(=O)c2ccccc2)cc1`, for which the activation is -0.33%.

On to `COc1ccc(C)cc1N(C)C(=O)c1coc(=O)c2ccccc12`, for which the activation was 4.28%.

With `CCOc1ccccc1N1CCN(C(=O)c2ccc3[nH]c(C)c(C)c3c2)CC1`, the activation was 9.45%.

Turning to `O=C(c1ccc(Cl)nc1)N1CCN(S(=O)(=O)c2ccc3c(c2)OCCO3)CC1`, the activation is 2.83%.

As for `CCOc1ccc(S(=O)(=O)Nc2cccc(C(=O)NCC3(N4CCCCC4)CCCCC3)c2)cc1`, the activation is -1.19%.

Regarding `COc1ccc(CN(C)C(=S)Nc2ccc(Cl)cc2Cl)cc1`, the activation is 7.07%.

In the case of `CCOC(=O)c1c(C)[nH]c(C)c1C(=O)COC(=O)/C=C/c1cccc([N+](=O)[O-])c1`, the activation is 3.22%.

Consider `O=C(Cc1ccccc1)Nc1ccc(NC(=O)c2cccnc2)cc1`, for which the activation was -0.44%.

On to `COc1cc(Cl)c(C)cc1NC(=O)COC(=O)c1cc(SC)ccc1Cl`, for which the activation is -5.68%.

Regarding `O=C(NCCCNC(=O)NC1CCCCC1)NC1CCCCC1`, the activation is 6.46%.

In the case of `CNC(=O)c1c(NC(NC(=O)c2ccco2)C(=O)c2ccc(Cl)cc2)sc2c1CCCC2` (stereo not drawn), the activation was -0.431%.

Regarding `O=C(COC(=O)c1ccc(F)cc1F)Nc1ncccn1`, the activation was -2.63%.

Take `CC(=O)Nc1ccc(C(=O)N(C2=NC(C)CS2)c2ccc(Cl)cc2)cc1` (stereo not drawn): the activation was 2.92%.
